# Reference: PubChem BioAssay (NCI)
# The panel holds about 83,000 compounds, 20% with a hit somewhere; the sample as a whole holds those more often.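 Assay: single dose, 48 h. Readout: percent growth (0 = no net growth; negative = cell death). Active: <10.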 A number with no mark means an inactive call. Calls of active or inactive are those of the source.
# Tests used:
# Assay in all cases: NCI-60 one-dose screen, 48 h (100 = growth as untreated, 0 = no growth, -100 = all killed)
# Conditions in all cases: 10 µM unless noted
# DU-145 prostate = test system: DU-145 prostate
# K-562 leukemia = test system: K-562 leukemia
# MALME-3M melanoma = test system: MALME-3M melanoma
# MDA-MB-231 breast = test system: MDA-MB-231 breast
# RXF 393 renal = test system: RXF 393 renal
# SF-268 CNS = test system: SF-268 CNS
# SF-295 CNS = test system: SF-295 CNS
# SF-539 CNS = test system: SF-539 CNS
# UACC-257 melanoma = test system: UACC-257 melanoma
# M14 melanoma = test system: M14 melanoma
SMILES,growth (DU-145 prostate),growth (K-562 leukemia),growth (MALME-3M melanoma),growth (MDA-MB-231 breast),growth (RXF 393 renal),growth (SF-268 CNS),growth (SF-295 CNS),growth (SF-539 CNS),growth (UACC-257 melanoma),growth (M14 melanoma)
Oc1ccc(C(c2ccc(O)cc2)C(Cl)(Cl)Cl)cc1,109%,79.7%,134%,98.2%,101%,96.9%,96.1%,99.9%,119%,–
CN1CC[C@@H](c2c(O)cc(O)c3c(=O)cc(-c4ccccc4Cl)oc23)[C@@H]1CO,10.7%,4.81% (active),-46.8% (active),6.99% (active),-62.8% (active),3.32% (active),3.04% (active),-33.3% (active),-25.8% (active),–
COc1ccc(Br)cc1NC(=O)Nc1cccc2c1ccn2Cc1ccnc(N)c1,58.7%,4.41% (active),42.1%,-2.75% (active),16.3%,47.5%,-6.47% (active),27.5%,32.5%,–
COC(=O)c1ccc2c(C(=Nc3ccc(N(C)C(=O)CN4CCN(C)CC4)cc3)c3ccccc3)c(O)[nH]c2c1,78.3%,3.75% (active),54.2%,54.8%,15.1%,42.8%,84.1%,36.1%,23%,50.9%
O=C(NC[C@H](O)CO)c1ccncc1Nc1ccc(I)cc1F,63.4%,37.2%,-7.31% (active),29.8%,15.1%,71.3%,67.1%,52.5%,-19.2% (active),–
O=C(Cc1ccc(-c2ccc(OCCN3CCOCC3)cc2)cn1)NCc1ccccc1,8.3% (active),7.04% (active),40.4%,26.7%,29.3%,29.6%,11.7%,-33.2% (active),8.49% (active),0.711% (active)
COC(=O)[C@H](C)NC(=O)[C@@H](OC)[C@@H]1Cc2cc3cc(OC4CC(OC5CC(O)C(O)C(C)O5)C(O)C(C)O4)c(C)c(O)c3c(O)c2C(=O)[C@H]1OC1CC(OC2CC(OC3CC(C)(O)C(O)C(C)O3)C(O)C(C)O2)C(O)C(C)O1 (some centres not stated),13.2%,7.1% (active),-49.3% (active),18.4%,-70.3% (active),14.1%,3.96% (active),-33.2% (active),-0.386% (active),–
O=C(CNc1nc2ccccc2s1)Nc1ccc(-c2nc3ccccc3s2)cc1,106%,95.1%,98.1%,99.2%,112%,92.1%,107%,107%,102%,–
CCN1CCN(CCCN(C[C@H]2Cc3ccccc3CN2)[C@H]2CCCc3cccnc32)CC1,96.7%,63.5%,113%,77.4%,93.8%,75.9%,90.7%,94.2%,80.4%,87.3%
COc1cc2c(Oc3ccc(NC(=O)C4(C(=O)Nc5ccc(F)cc5)CC4)cc3F)ccnc2cc1OCCCN1CCOCC1,16.4%,-12.1% (active),-71.6% (active),-60.3% (active),-94.5% (active),11.6%,-82.9% (active),-90.5% (active),-85.3% (active),–
Cc1[nH]n(C(N)=S)c(=O)c1N=Nc1ccc(S(=O)(=O)Nc2ccncn2)cc1,83.7%,103%,137%,84.7%,108%,85%,125%,99.2%,117%,106%
O=C(c1ccc(/C=C/c2n[nH]c3ccccc23)cc1)N1CCNCC1,39.6%,12.4%,10.4%,27.1%,-15.4% (active),39.2%,51.4%,-12% (active),35.9%,–
CC(C)=CCc1cc2c(cc1O)C1=C(C(=O)C3=C(NCCS3(=O)=O)C1=O)C(C=C(C)C)O2 (configuration not stated),41.2%,8.83% (active),-42.9% (active),12.1%,57.2%,0.726% (active),91.7%,20%,–,–
CCOC(=O)c1sc(NC(=O)COc2ccc(/C=C3\Cc4ccc(Cl)cc4C3=O)cc2)nc1C,117%,102%,110%,90.6%,116%,114%,127%,86.9%,112%,–
C=CC(=O)Nc1cc(Nc2nccc(-c3cn(C)c4ccccc34)n2)c(OC)cc1N(C)CCN(C)C,9.23% (active),-40.1% (active),-82.4% (active),-68.4% (active),-84.2% (active),-15.6% (active),-41.4% (active),-90.7% (active),-79.1% (active),–
FC(F)c1nc2ccccc2n1-c1nc(N2CCOCC2)nc(N2CCOCC2)n1,6.49% (active),13.1%,-26.7% (active),15.7%,-44.5% (active),2.79% (active),-44.6% (active),-45.3% (active),-27.3% (active),–
CO[C@@H](C(=O)N1Cc2[nH]nc(NC(=O)c3ccc(N4CCN(C)CC4)cc3)c2C1)c1ccccc1,17.6%,6.59% (active),48.6%,9.92% (active),-36.4% (active),1.17% (active),31.7%,-4.34% (active),14.2%,–
Cn1ncc(Cl)c1-c1cc(C(=O)N[C@H](CN)Cc2cccc(F)c2)sc1Cl,44.4%,-21.1% (active),-73.8% (active),-9.49% (active),-36.5% (active),27%,-12.5% (active),-31.5% (active),-87.7% (active),-54.8% (active)
NC1(C(=O)N[C@@H](CCO)c2ccc(Cl)cc2)CCN(c2ncnc3[nH]ccc23)CC1,57.2%,76.9%,9.74% (active),73.5%,-42.3% (active),60.9%,-3.48% (active),-54.4% (active),31.7%,–
Cc1ccc(-c2cc3c(SCC(=O)Nc4cc(C(F)(F)F)ccc4Cl)nccn3n2)cc1,25.6%,-10.4% (active),-69.5% (active),13.4%,13.5%,56.5%,38.1%,53.9%,–,–
Cc1cnc(NC(=O)Nc2cc(Br)c(C)cc2OC[C@@H]2CNCCO2)cn1,24%,-42.2% (active),-48.1% (active),22.2%,-14.8% (active),33.6%,4.01% (active),-75.8% (active),-76.8% (active),–
CNC(=O)c1c(C)oc2cc(Oc3ncnc4cc(OC)c(OC)cc34)ccc12,101%,88.4%,104%,101%,66.4%,70.7%,96%,41.6%,86.6%,–
COc1ccc2c(c1)cn1c3ccc(O)cc3nc(N)c21,24.1%,11.1%,31.2%,23.6%,3.22% (active),31.6%,21.9%,-23.2% (active),60.4%,10.4%
Cn1ccnc1C(=O)/C=C/c1ccc(CC(=O)Nc2ccc(S(F)(F)(F)(F)F)cc2)cc1,8.82% (active),0.513% (active),51.4%,-2.8% (active),-70.6% (active),7.07% (active),-6.63% (active),-84.7% (active),54.6%,-27.4% (active)
CN1CCN(CC(=O)Nc2ccc(-c3nc4ccccc4s3)cc2)CC1,85.2%,41.8%,98.3%,59.8%,54.3%,83%,91.1%,-31.9% (active),105%,–
CCc1nc(C(N)=O)c(Nc2ccc(N3CCC(N4CCN(C)CC4)CC3)c(OC)c2)nc1NC1CCOCC1,45.1%,16.1%,52.4%,20.3%,-92.9% (active),38.3%,12.8%,-78.3% (active),40.5%,–
CNC(=O)c1cc(Oc2cccc3nc(Nc4ccc(Oc5ccccc5)cc4)ccc23)ccn1,83.4%,41%,78.2%,71.6%,91.3%,75.4%,60.2%,90.8%,77.2%,–
Cn1nccc1Nc1nccc(-c2ccn([C@H](CO)c3ccc(Cl)c(F)c3)c(=O)c2)n1,93.5%,84.2%,0.796% (active),90.8%,108%,96.4%,98.3%,104%,1.1% (active),–
